According to PubChem BioAssay:
Calls of active or inactive are those of the source.

Legend:
[1] = binders of probe aFSTL3 on microarray, primary screen, stem cell growth factor project, biochemical, small-molecule microarray, fluorescence 635/667 (AID 1064); details: higher = more signal;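 further: measures binding of the biotinylated anti-FSTL3 antibody to printed compounds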
[2] = binders from COS7 lysate, DM2A8 probe, primary screen, torsin A project, cell lysate, small-molecule microarray, fluorescence 635/667 (AID 1065); details: higher = more signal, COS7 lysate expressing mutant human TOR1A
[3] = binders of probe aFGF2 on microarray, primary screen, stem cell growth factor project, biochemical, small-molecule microarray, fluorescence 635/667 (AID 1067); details: higher = more signal;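 further: measures binding of biotinylated aFGF2 protein to printed compounds on slides; z-score merges feature fluorescence and signal-to-noise across triplicate slides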
[4] = binders of probe aFGF10 on microarray, primary screen, stem cell growth factor project, biochemical, small-molecule microarray, fluorescence 635/667 (AID 1071); details: higher = more signal;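 further: score merges 667 nm spot intensity and signal to noise from triplicate slides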
[5] = target: Neurogenic locus notch homolog protein 2 (Homo sapiens) (UniProt Q04721); experiment: Notch2 binders on small-molecule microarrays, primary screen, biochemical, small-molecule microarray, 635 nm fluorescence, stem cell growth factors (AID 1073); details: Notch2 binding, higher = more signal
[6] = target: Pro-neuregulin-1, membrane-bound isoform (Homo sapiens) (UniProt Q02297); experiment: NRG1 binders on small-molecule microarrays, primary screen, psychiatric disease protein project, biochemical, small-molecule microarray, fluorescence 635/667 (AID 1075); details: NRG1 binding, 635 nm fluorescence, higher = more signal;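 further: score combines 667 nm spot fluorescence with signal to noise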
[7] = test system: Neuregulin-1 EGF-like domain; experiment: binders of neuregulin-1 EGF-like domain, primary screen, biochemical, small-molecule microarray, 635 nm fluorescence (AID 1081); details: small-molecule microarray binding, higher = more signal;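 further: binding of the protein to compounds printed on small-molecule microarray slides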
[8] = FRG1 promoter luciferase signal modulators, primary screen, FRG1 inhibition for FSHD, cell-based, C2C12 myotubes, firefly/Renilla luciferase, luminescence (AID 1084); details: higher = more signal, called active from +8 up or from −8 down
[9] = binders of probe aFST on microarray, primary screen, stem cell growth factor project, biochemical, small-molecule microarray, fluorescence 635/667 (AID 1086); details: higher = more signal;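 further: score merges 667 nm fluorescence with signal-to-noise of each printed compound spot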
[10] = binders of probe aHhip on microarray, primary screen, stem cell growth factor project, biochemical, small-molecule microarray, fluorescence 635/667 (AID 1087); details: higher = more signal;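 further: score merges spot fluorescence at 667nm with spot signal to noise ratio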
[11] = test system: PRMT1 (protein arginine N-methyltransferase 1); experiment: PRMT1 binders on small-molecule microarrays, primary screen, biochemical, small-molecule microarray, 635 nm fluorescence (AID 1088); details: small-molecule microarray binding, higher = more signal;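 further: binding of Prmt1 protein to compounds spotted on small-molecule microarray slides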
[12] = yeast growth modulation, basal conditions, primary screen, YJM789 clinical isolate, OD600, 24 h (AID 1089);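 further: growth of clinical yeast isolate S. cerevisiae YJM 789 seeded 1000 cells per well; test concentration not given here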; details: S. cerevisiae YJM789 growth, higher = more signal, called active from +8 up or from −8 down
[13] = fission yeast growth modulation, primary screen, strain 972, OD600, 24 h, no modulator (AID 1090);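 further: basal condition with compound alone and no growth modifier present; test concentration not given here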; details: S. pombe 972 growth, higher = more signal, called active from +8 up or from −8 down
[14] = S. cerevisiae growth modulation with rapamycin, primary screen, strain BY4716, OD600, 96 h (AID 1091); details: higher = more signal, called active from +8 up or from −8 down; further: test concentration not given here
[15] = target: Torsin-1A-interacting protein 2 (Homo sapiens) (UniProt Q8NFQ8); experiment: LULL1 binders on small-molecule microarray, primary screen, cell lysate, human LULL1 lysate, 635/667 nm fluorescence (AID 1092); details: hLULL1 lysate binding, 635 nm fluorescence, higher = more signal;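 further: probe is lysate of COS7 cells overexpressing human LULL1; score merges per-feature 667 nm fluorescence with signal-to-noise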
[16] = E. coli growth modulation, two-sided OD650, primary screen, E. coli filamentation project, strain DRC41, 24 h (AID 1093); details: OD650, 24 h, higher = more signal, called active from +8 up or from −8 down;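 further: MC1000 strain lacking acrAB efflux and sulA so SOS filamentation is blocked; test concentration not given here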
[17] = small-molecule microarray binders of probe aLefty2, primary screen, biochemical, biotinylated probe, 635/667 nm fluorescence (AID 1094); details: higher = more signal;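 further: score merges spot fluorescence near 667 nm with spot signal-to-noise ratio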
[18] = test system: Noggin (protein binding on small-molecule microarray); experiment: Noggin binders on small-molecule microarray, primary screen, biochemical, 635/667 nm fluorescence (AID 1095); details: 635 nm fluorescence, higher = more signal;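 further: score merges 667 nm feature fluorescence with signal to noise over triplicate slides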
[19] = target: Neurogenic locus notch homolog protein 3 (Homo sapiens) (UniProt Q9UM47); experiment: NOTCH3 binders on small-molecule microarray, primary screen, biochemical, 635/667 nm fluorescence (AID 1096); details: NOTCH3 binding, 635 nm fluorescence, higher = more signal
[20] = small-molecule microarray binders of probe aEGFR, primary screen, biochemical, biotinylated probe, 635/667 nm fluorescence (AID 1097); details: higher = more signal;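 further: probe is a biotinylated anti-EGFR antibody binding compounds printed on slides; score combines fluorescence near 667 nm and signal to noise of each spot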

Chain of Neurogenic locus notch homolog protein 2 (Homo sapiens) (Q04721 whole entry, looked up, canonical isoform): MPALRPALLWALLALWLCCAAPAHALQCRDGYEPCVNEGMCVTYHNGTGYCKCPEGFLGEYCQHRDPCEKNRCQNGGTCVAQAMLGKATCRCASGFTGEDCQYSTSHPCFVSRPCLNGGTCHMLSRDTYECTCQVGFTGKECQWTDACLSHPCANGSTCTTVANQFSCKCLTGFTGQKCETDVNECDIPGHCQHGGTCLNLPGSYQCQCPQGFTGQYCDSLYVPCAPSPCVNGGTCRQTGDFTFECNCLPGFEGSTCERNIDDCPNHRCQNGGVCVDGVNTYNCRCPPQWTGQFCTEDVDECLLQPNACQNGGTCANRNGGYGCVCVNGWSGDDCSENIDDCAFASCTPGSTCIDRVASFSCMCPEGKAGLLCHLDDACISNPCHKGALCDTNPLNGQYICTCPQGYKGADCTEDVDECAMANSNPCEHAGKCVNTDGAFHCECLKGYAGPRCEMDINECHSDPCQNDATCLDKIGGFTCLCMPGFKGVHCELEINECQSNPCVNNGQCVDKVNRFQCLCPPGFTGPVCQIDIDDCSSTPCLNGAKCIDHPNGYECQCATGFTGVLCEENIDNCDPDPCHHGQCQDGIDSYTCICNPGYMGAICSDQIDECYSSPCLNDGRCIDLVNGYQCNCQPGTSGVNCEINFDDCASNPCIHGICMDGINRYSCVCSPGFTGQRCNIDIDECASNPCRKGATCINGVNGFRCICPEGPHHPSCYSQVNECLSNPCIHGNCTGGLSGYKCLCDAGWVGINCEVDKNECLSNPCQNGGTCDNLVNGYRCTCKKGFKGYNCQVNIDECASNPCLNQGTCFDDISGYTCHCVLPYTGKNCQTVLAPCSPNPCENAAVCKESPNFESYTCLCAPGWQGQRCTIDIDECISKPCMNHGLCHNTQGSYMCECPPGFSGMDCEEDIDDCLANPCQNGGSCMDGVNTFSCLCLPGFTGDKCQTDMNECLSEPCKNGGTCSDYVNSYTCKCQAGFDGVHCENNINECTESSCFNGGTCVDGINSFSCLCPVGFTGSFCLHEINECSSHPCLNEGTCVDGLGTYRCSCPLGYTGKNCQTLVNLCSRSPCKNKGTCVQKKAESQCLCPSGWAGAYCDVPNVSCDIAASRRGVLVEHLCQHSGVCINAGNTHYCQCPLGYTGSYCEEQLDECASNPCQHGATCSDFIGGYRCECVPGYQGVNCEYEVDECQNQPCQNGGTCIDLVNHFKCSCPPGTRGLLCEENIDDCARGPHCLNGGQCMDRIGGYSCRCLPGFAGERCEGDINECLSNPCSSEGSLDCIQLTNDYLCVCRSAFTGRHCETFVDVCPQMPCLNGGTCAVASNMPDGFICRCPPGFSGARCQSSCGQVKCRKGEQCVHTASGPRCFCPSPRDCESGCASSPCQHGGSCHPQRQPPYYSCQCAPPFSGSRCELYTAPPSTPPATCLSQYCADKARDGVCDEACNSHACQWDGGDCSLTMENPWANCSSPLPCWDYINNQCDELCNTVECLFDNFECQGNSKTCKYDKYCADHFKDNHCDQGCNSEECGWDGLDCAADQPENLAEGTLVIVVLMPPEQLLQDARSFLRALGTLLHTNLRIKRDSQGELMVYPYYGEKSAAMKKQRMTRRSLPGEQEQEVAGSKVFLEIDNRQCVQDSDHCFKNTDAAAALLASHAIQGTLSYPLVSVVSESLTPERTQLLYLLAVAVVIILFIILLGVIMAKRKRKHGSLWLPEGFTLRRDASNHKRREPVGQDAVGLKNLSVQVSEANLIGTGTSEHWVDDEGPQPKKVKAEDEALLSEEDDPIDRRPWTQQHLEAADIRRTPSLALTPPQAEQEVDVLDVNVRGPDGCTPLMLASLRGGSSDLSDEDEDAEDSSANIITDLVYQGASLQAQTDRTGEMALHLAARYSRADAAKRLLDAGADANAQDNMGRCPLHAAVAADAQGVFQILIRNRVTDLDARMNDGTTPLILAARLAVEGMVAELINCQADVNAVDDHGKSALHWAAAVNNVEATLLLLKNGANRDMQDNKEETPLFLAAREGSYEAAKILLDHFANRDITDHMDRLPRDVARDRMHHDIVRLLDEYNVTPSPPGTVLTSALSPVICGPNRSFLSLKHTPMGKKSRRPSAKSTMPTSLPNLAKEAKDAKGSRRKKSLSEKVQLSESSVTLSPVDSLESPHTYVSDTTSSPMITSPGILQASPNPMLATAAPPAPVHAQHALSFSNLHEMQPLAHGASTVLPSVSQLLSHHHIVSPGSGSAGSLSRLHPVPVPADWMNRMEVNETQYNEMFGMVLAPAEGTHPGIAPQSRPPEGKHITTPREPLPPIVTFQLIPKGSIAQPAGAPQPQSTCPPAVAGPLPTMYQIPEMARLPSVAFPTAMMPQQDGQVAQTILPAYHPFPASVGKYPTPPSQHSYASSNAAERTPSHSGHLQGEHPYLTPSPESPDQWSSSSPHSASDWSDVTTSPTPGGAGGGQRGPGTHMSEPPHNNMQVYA
Chain of Pro-neuregulin-1, membrane-bound isoform (Homo sapiens) (Q02297 whole entry, looked up, the tested form may be a part, canonical isoform): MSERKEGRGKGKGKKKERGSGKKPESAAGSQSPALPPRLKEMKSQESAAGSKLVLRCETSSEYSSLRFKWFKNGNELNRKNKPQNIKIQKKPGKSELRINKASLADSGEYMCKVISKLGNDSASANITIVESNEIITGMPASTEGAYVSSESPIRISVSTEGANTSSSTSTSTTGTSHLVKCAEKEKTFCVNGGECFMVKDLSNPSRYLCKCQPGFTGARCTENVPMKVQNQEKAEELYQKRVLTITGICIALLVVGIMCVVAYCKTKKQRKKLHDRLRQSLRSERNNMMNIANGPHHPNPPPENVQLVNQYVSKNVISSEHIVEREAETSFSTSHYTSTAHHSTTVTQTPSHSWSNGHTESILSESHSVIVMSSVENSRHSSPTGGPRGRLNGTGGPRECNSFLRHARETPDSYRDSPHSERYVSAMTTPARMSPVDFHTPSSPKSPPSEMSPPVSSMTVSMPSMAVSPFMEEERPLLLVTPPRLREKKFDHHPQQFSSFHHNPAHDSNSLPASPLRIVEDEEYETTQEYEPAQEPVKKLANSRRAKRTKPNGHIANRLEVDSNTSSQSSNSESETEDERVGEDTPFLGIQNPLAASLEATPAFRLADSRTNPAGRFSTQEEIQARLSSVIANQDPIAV
Chain of Torsin-1A-interacting protein 2 (Homo sapiens) (Q8NFQ8 whole entry, looked up): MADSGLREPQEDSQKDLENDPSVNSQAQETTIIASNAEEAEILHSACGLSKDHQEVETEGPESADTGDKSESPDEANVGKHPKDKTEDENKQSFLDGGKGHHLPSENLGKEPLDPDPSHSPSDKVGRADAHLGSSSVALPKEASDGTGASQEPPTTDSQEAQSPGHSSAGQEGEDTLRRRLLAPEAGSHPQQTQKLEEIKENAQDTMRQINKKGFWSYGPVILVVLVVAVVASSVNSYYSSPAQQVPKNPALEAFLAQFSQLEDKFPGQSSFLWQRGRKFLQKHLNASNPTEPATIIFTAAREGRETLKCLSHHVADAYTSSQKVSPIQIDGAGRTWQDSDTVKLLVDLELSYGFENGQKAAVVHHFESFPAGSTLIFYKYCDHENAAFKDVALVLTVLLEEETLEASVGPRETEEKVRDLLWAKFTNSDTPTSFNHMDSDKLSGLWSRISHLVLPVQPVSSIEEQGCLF

SMILES	composite z-score [1]	composite z-score [2]	composite z-score [3]	composite z-score [4]	composite z-score [5]	composite z-score [6]	composite z-score [7]	z-score [8]	composite z-score [9]	composite z-score [10]	composite z-score [11]	z-score [12]	z-score [13]	z-score [14]	composite z-score [15]	z-score [16]	composite z-score [17]	composite z-score [18]	composite z-score [19]	composite z-score [20]
O=C1OCC=C[C@H]2OC34C=CCN(Cc5ccccc5)C(=O)[C@H]3N(CCCCCCO)C(=O)[C@@H]4[C@@H]12 (stereo not given in full)	0.329	-0.443	-0.191	-0.0166	-0.812	0.273	1.12	-0.843 (inactive)	-0.474	-0.249	-0.325	-0.997 (inactive)	0.0262 (inactive)	-1.53 (inactive)	1.76	2.11 (inactive)	0.0124	-0.742	-0.153	-0.159
CC(C)N1C(=O)C[C@@](C(=O)NCCCN(C)C)(c2ccc([N+](=O)[O-])cc2)[C@H]1c1ccc(CO)cc1	-0.153	-0.351	-0.0328	0.589	-0.072	0.454	-0.412	-0.0382 (inactive)	0.27	-0.409	-0.139	-0.768 (inactive)	-1.42 (inactive)	-0.525 (inactive)	0.349	-1.41 (inactive)	-0.0221	-0.131	-0.233	-0.124
O=C1O[C@H](c2ccccc2)[C@H](c2ccccc2)N2[C@H]1[C@@H](C(=O)Nc1nc3ccccc3s1)[C@]1(C(=O)Nc3ccc(C#CCCO)cc31)[C@H]2c1ccc(O)cc1	-0.309	0.931	-0.0074	1.01	0.947	1.2	1.27	0.912 (inactive)	0.652	-0.0581	1.55	0.758 (inactive)	0.936 (inactive)	1.14 (inactive)	2.39	-0.672 (inactive)	0.0769	0.744	1.13	0.346
CC(C)C[C@@H]1NC(=O)[C@@H]2C[C@H](C(=O)NCCCCCN)[C@H](c3ccc(O)cc3)N2C1=O	0.347	0.174	-0.0909	0.335	0.727	1.26	1.3	-0.375 (inactive)	0.371	0.0854	1.57	0.563 (inactive)	0.32 (inactive)	0.965 (inactive)	2.57	-0.687 (inactive)	-0.109	1.47	0.894	-0.0078
O=C1O[C@@H](c2ccccc2)[C@@H](c2ccccc2)N2[C@@H](c3ccccc3OCCO)[C@]3(C(=O)Nc4ccc(C#CCCO)cc43)[C@@H](C(=O)N3CCCCCCC3)[C@H]12	4.01	2.76	1.1	1.47	1.83	2.86	1.35	-3.55 (inactive)	3.89	2.64	1.53	0.295 (inactive)	-4.61 (inactive)	1.33 (inactive)	5.16	-0.798 (inactive)	1.99	2.28	1.01	1.49
O=C1OCCC=C[C@H]2OC34C=CCN(Cn5nnc6ccccc65)C(=O)[C@H]3N(CCCCCCO)C(=O)[C@@H]4C12 (stereo not given in full)	0.603	0.134	-0.129	-0.612	-1.29	-0.207	1.11	-0.229 (inactive)	-0.564	-0.134	-0.0465	0.298 (inactive)	0.577 (inactive)	0.194 (inactive)	0.529	-0.369 (inactive)	-0.0741	-1.09	-0.36	-0.354
CC1=C([C@H](O)CCc2ccccc2)[C@H](CO)[C@@H]2C(=O)N(C)C(=O)[C@@H]2C1	-0.0659	0.388	0.411	0.0805	0.451	0.174	0.493	-0.445 (inactive)	0.0014	-0.137	0.958	0.618 (inactive)	-0.589 (inactive)	0.123 (inactive)	1.07	1.3 (inactive)	-0.152	0.296	0.394	-0.154
C=CCC(OC(C)=O)[C@@H]1[C@@H](N(Cc2ccc(-c3cccc(C(F)(F)F)c3)o2)C(=O)c2ccc(C)cc2)c2cc(OCCCO)ccc2N1C(=O)c1ccc2ccccc2c1 (stereo not given in full)	-0.302	0.462	0.0002	0.298	-0.204	-0.0678	0.273	0.0925 (inactive)	0.0494	0.0749	0.128	0.488 (inactive)	0.668 (inactive)	0.742 (inactive)	0.407	1.14 (inactive)	-0.138	0.485	0.313	-0.125
COC(=O)[C@@]1(Cc2ccccc2)[C@H]2c3cc(C(=O)N(C)C)n(Cc4c(CO)[nH]cc(C)c4=O)c3C[C@H]2CN1C(=O)c1ccccc1	0.268	0.311	0.206	0.528	1.53	1.49	1.38	-0.325 (inactive)	0.608	0.0456	0.0795	0.469 (inactive)	1.51 (inactive)	0.0018 (inactive)	3.13	-0.633 (inactive)	0.163	-0.38	0.447	0.0288
CCCCC=C[C@@H](NC(=O)c1ccc(-c2ccccc2)cc1)c1ccccc1	-0.0095	-0.0424	-0.021	0.457	1.44	1.55	0.739	0.61 (inactive)	0.517	0.21	0.246	0.603 (inactive)	-1.45 (inactive)	-0.713 (inactive)	2.44	-0.444 (inactive)	0.179	-0.323	0.496	-0.094
